High-throughput results as filed in PubChem BioAssay.
G9a block – blocks human histone lysine methyltransferase G9a; Potency, µM (series often up to 102 µM), most hits filed as inhibitors; Q96KQ7; G9a H3K9 monomethylation, AlphaScreen, 2 h; 350,000 tested, 8.8% active; further: nearly all actives have a fitted effect of over 75% in size
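Chemiluminescent proximity detection of H3K9 monomethylation, read after 10 min bead incubation in the dark. Reaction: 20 nM G9a, 500 nM biotin-H3K9 peptide, 20 uM SAM cofactor, 2 h, room temperature, following 15 min enzyme-compound preincubation.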
L3MBTL1 block – blocks human L3MBTL1; Q9Y468; AlphaScreen L3MBTL1–H3K9me1 peptide binding; Potency, µM (doses to about 57.1 µM), hits mostly inhibitors; 230,000 tested, 0.66% active; AID 485360; further: nearly all actives have a fitted effect of over 60% in size
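First, the protein-peptide complex forms for 30 min at room temperature (L3MBTL1 50 nM, biotinylated H3K9me1 peptide 75 nM). Next, compounds are pin-transferred and incubated 30 min. Finally, AlphaScreen beads are added and read after 30 min.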
HP1b chromo inh – HP1-beta chromodomain-methylated histone interaction inhibition | P83916 | AlphaScreen HP1-beta / biotin-H3K9me3 peptide binding | Potency, µM (series often up to 114 µM), hits mostly inhibitors | 390,000 tested, 0.56% active | AID 540317; further: nearly all actives have a fitted effect of over 70% in size
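AlphaScreen: HP1-beta (50 nM) preformed 30 min with biotin-H3(1-18)K9me3 peptide (50 nM) in PBS pH 7.4, 0.01% Tween-20. Compound added for 30 min at RT, then streptavidin donor/nickel chelate acceptor beads (10 ug/mL) for 30 min.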
Sfp PPTase inh – blocks B. subtilis Sfp PPTase activity; Q9F4F7; Biochemical Sfp PPTase activity, qHTS; Potency, µM, most hits filed as inhibitors; 310,000 tested, 3.5% active; AID 1490;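 further: the enzyme is Sfp with the accession as filed and its product quenches rhodamine fluorescence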
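Buffer: 50 mM Hepes-Na pH 7.6, 10 mM MgCl2, 0.01% Nonidet P-40, 0.01% BSA. Enzyme 15 nM, pre-exposed to compound 15 min; substrates then added and fluorescence change tracked over 30 min.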
JMJD2A Tudor inh – inhibitors of human JMJD2A Tudor domain | AID 504339 | AlphaScreen JMJD2A-Tudor / H3K4me3 peptide binding | 390,000 tested, 4.4% active | Potency, µM (doses to about 114 µM), actives largely listed as inhibitors | O75164; further: nearly all actives have a fitted effect of over 50% in size
BAZ2B block – BAZ2B (human) inhibition. AlphaScreen BAZ2B-H3K14Ac peptide displacement. Potency, µM (series often up to 114 µM), most hits filed as inhibitors. 360,000 tested, 4.4% active. Q9UIF8; further: nearly all actives have a fitted effect of over 60% in size
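AlphaScreen displacement: compounds (up to 110uM) incubated 30 min at room temperature with a preformed 50 nM BAZ2B/50 nM biotinylated H3K14Ac peptide complex in PBS pH 7.4 with Tween-20. Donor and acceptor beads at 10 ug/mL final added, 20 min light-protected before reading.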
Hits are given with their value; – = inactive; ? = inconclusive; · = no result shown; [ ] = remark or other dose. An excerpt weighted towards active compounds, which were near 12% of everything screened. The call rests on the fitted dose curve; in most records, active means well fitted curve in the direction sought with a large enough effect; inconclusive means small, poorly fitted or top-dose-only effect, or another doubt; inactive means no such curve, though single readings can be large; an effect the other way counts as inactive or inconclusive.

SMILES	G9a block	L3MBTL1 block	HP1b chromo inh	Sfp PPTase inh	JMJD2A Tudor inh	BAZ2B block
CN1CCN(NS(=O)(=O)c2cccs2)CC1	1.41µM	–	–	–	–	–
O=C(/C=C/c1ccc(O)c(O)c1)c1ccc(O)cc1O	·	·	·	–	·	·
O=C1Nc2ccccc2C1=Nc1ccc(S(=O)(=O)Nc2nccs2)cc1	?	–	–	–	56µM	–
N#C/C(=C\c1cccs1)C(=O)Nc1ccccn1	56.2µM	–	–	–	–	–
C/C(=N/NS(=O)(=O)c1cccc([N+](=O)[O-])c1)c1ccc2c(c1)OCO2	32µM	·	–	–	–	–
COc1cccc(Nc2nnc(SCN3C(=O)c4ccccc4C3=O)s2)c1	?	–	–	–	–	–
O=C1N/C(=C/c2cccn2-c2ccccc2)C(=O)N1Cc1ccc(F)cc1	13µM	–	–	45µM	–	–
Cc1ccc(S(=O)(=O)N(Cc2n[nH]c(=S)n2-c2ccccc2)c2cccc(Cl)c2)cc1	·	–	–	–	–	?
COCCCNC(=O)C1CCN(C(=O)c2ccc(-n3ccc4ccccc43)s2)CC1	–	·	–	·	–	–
C/C(N)=C(/C#N)C(=O)CSc1cc(Cl)ccc1Cl	?	–	–	–	–	–
COc1cccc(C2NC(=O)c3n[nH]c(-c4cccs4)c32)c1 (centres undefined)	–	·	–	·	–	·
CCn1cc(/C=C/c2cc[n+](C)cc2)c2ccccc21	–[2.33 µM]	·	–	–	–	?
Cc1cc(=O)n2[nH]c(SCc3ccccc3)nc2n1	–	·	–	–	–	–
O=C(Nc1ccc(C(F)(F)F)cc1)c1ccc2ncsc2c1	?	·	–	79µM	–	–
COC(=O)c1[nH]c2ccccc2c1NC(=O)CN1CCN(Cc2ccc3c(c2)OCO3)CC1	?	·	–	–	79µM	–
CCCC(c1nnnn1C(C)(C)C)N1CCN(c2ccccc2)CC1 (centres undefined)	–	–	–	–	–	–
CN(Cc1ccccc1)c1oc(-c2ccco2)nc1C#N	?	·	?	–	?	45µM
CCN1C(=O)N[C@@H](c2cccc(C(F)(F)F)c2)C(C(=O)OC)=C1C	·	·	–	–	–	·
CCOC(=O)c1nnc2c(-c3ccc(Cl)cc3)c(C)nn2c1N	–	·	–	·	–	–
COc1ccc2[nH]cc(CCNc3ccnc(-c4ccccc4C(F)(F)F)n3)c2c1	–[0.501 µM]	·	·	–	·	·
COc1ccc(NC(=O)CNc2ccccc2N2CCCC2=O)cc1S(=O)(=O)N1CCOCC1	?	–	–	·	–	–
Nc1nc2c(F)c(F)c(F)cc2s1	18µM	–	–	?	–	–
O=[N+]([O-])c1cc2c(cc1/C=N\NS(=O)(=O)c1ccccc1)OCO2	4µM	–	–	–	–	–
Cc1nc2ccccn2c1-c1csc(Nc2cccc(C(=O)O)c2)n1	45µM	·	–	79µM	–	–
O=[N+]([O-])c1ccc(Cl)c(CN2CCN(c3ncccn3)CC2)c1	70.8µM	–	–	–	?	?
SMILES	G9a block	L3MBTL1 block	HP1b chromo inh	Sfp PPTase inh	JMJD2A Tudor inh	BAZ2B block
Cc1cc(C(=O)C(C)OC(=O)C2=NNC(=O)CC2)c(C)n1-c1ccc(OC(F)F)cc1 (centres undefined)	–	·	–	–	?	?
CCOc1ccc(S(=O)(=O)N2CCCCC2)cc1NC(=O)C1CSC2(C)CCC(=O)N12 (centres undefined)	40µM	–	–	·	–	–
CCCCCCCCCCCCCCCC(=O)NC(C)C(=O)O (centres undefined)	·	·	·	–	·	·
Cc1c(C(=O)NNS(=O)(=O)c2ccccc2)sc(=S)n1C	–	–	–	–	8.9µM	?
Cc1cccc(/C=N/NC(=O)C2CCCNC2=O)c1 (centres undefined)	–	–	–	–	–	–
Cc1cc(C(=O)N2CCc3c([nH]c4ccccc34)C2c2cccc(Cl)c2)nn1C (centres undefined)	39.8µM	–	–	–	?	?
Cc1ccc(NC(=O)CC2S/C(=N/N=C3/NC(=O)CS3)NC2=O)cc1 (centres undefined)	?	?	–	–	?	56µM
O=C(NCc1ccc2c(c1)OCO2)C(=O)NCC1CCCO1 (centres undefined)	–	·	–	–	–	–
CCSC1=C(C#N)C(c2ccccc2OC)CC(=O)N1 (centres undefined)	–	–	–	–	–	–
CCc1ccc(C2NC(=S)NC3=C2C(=O)N(c2ccccc2OC)C(c2ccc(CC)cc2)N3)cc1 (centres undefined)	–	·	–	–	–	?
Cc1cccc(NC(=O)c2cnc3n(c2=O)CCS3)c1	–	–	–	–	–	–
Cc1nnc(SCC2=C(C(=O)O)N3C(=O)C(NC(=O)c4cccc(F)c4F)C3SC2)s1 (centres undefined)	?	·	–	56.2µM	–	?
CN1C(=O)N(C)C2(c3ccccc3)NC(=O)NC12c1ccccc1 (centres undefined)	–	–	–	–	–	–
O=C(O)CN1C(=O)/C(=C\c2cc(Br)ccc2OCc2ccccc2Cl)SC1=S	14µM	·	–	?	?	45µM
CNC(=S)N(Cc1ccco1)Cc1cc2cc3c(cc2[nH]c1=O)OCCO3	79µM	–	–	28µM	–	–
O=[N+]([O-])c1cccc(NC(=S)NCc2ccncc2)c1	35µM	–	–	13µM	–	–
COc1cc(OC)cc(C(=O)NNc2nc3cc4c(cc3s2)OCO4)c1	?	–	–	79.4µM	?	?
COC(=O)c1cc(NC(=O)c2nn(C)c3c2CSc2ccccc2-3)cc(C(=O)OC)c1	–	·	–	·	–	–
O=C(C1=C(O)C(=O)N(CC2CCCO2)C1c1ccccc1[N+](=O)[O-])c1ccco1 (centres undefined)	35.5µM	·	–	–	–	–
COc1ccc(NC(=O)CC2C(=O)N(c3ccc(C)cc3)C(=O)N2CCc2ccccc2)cc1 (centres undefined)	–	·	–	·	–	–
O=C(NCc1ccccc1)n1cc(P(=S)(c2ccccc2)c2ccccc2)c2ccccc21	·	·	·	·	–	·
COc1cc2ccc(=O)oc2c(O)c1OCC=C(C)C	11µM	–	–	–	?	–
Cc1ccc(S(=O)(=O)c2c(N)n(Cc3ccco3)c3nc4ccccc4nc23)cc1C	?	·	–	35.5µM	–	–
Cc1ccccc1Nc1ccc2nonc2c1[N+](=O)[O-]	–	·	–	–	–	?
Cc1ccc(SCC(=O)OCC(=O)N(CCC#N)c2ccccc2)cc1C	56.2µM	–	–	·	?	–
COc1ccc(-c2cc(C(=O)NNC(=O)c3csc(N4CCOCC4)n3)c3ccccc3n2)cc1OC	–	–	–	·	–	–
